# Source: the supplement of paper PMC10849652
# Of roughly 7,900 targets only a part is listed; those with a hit were picked by preference. About 0.6% of all pairs of compound and target were hits. Unmarked numbers belong to inactive results.
# Legend:
# Assay in all cases: log2 fold change, soluble protein after heating vs DMSO (PISA); higher = thermal stabilisation; K562 cells, 10 uM, 30 min; active = over 0.2 and 3.5 SD of the protein, either way, in both replicates (recomputed)
# [1] = compound: CC[C@@H]1C(=O)N(C)c2cnc(Nc3ccc(C(=O)NC4CCN(C)CC4)cc3OC)nc2N1C1CCCC1
# How it was run: (§1)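 Aliquots of K562 cells (2×10^6 cells/mL) treated with 10 μM compound for 30 min were heated for 3 min over 48°C-58°C. After pooling and extraction in PBS with 0.5% NP-40 at 4°C, soluble protein from a 21,000xg, 90 min spin was quantified by TMTpro 16plex LC-MS/MS with channel sums equalised. Thermal stability is expressed against control samples, from duplicates, as a log2 fold change.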
# volasertib = compound: CC[C@@H]1C(=O)N(C)c2cnc(Nc3ccc(C(=O)N[C@H]4CC[C@H](N5CCN(CC6CC6)CC5)CC4)cc3OC)nc2N1C(C)C [volasertib]
# How it was run: as §1
# [2] = compound: CC[C@H](C)N1C=C(C2=C(C=C(C=C21)C3=CN=C(C=C3)N4CCNCC4)C(=O)NCC5=C(C=C(NC5=O)C)C)C
# How it was run: as §1
# epoxomicin = compound: CC[C@H](C)[C@@H](C(=O)N[C@@H]([C@@H](C)O)C(=O)N[C@@H](CC(C)C)C(=O)[C@]1(CO1)C)NC(=O)[C@H]([C@@H](C)CC)N(C)C(=O)C [epoxomicin]
# How it was run: as §1
# [3] = compound: CCn1c(C(=O)N(C2CC2)C2CC2)cc2c3c(ncn3C)c(Nc3cc(C)n(C)n3)nc21
# How it was run: as §1
# [4] = compound: CCn1cc(-c2ccnc3[nH]c(-c4cccc(CN(C)C)c4)cc23)c(-c2ccc(NC(=O)N(C)C)cc2)n1
# How it was run: as §1
# [5] = compound: CN(C)CC(=O)Nc1ccc2[nH]c(=O)c3ccccc3c2c1
# How it was run: as §1
# rosiglitazone = compound: CN(CCOC1=CC=C(C=C1)C[C@H]2C(=O)NC(=O)S2)C3=CC=CC=N3 (racemic) [rosiglitazone]
# How it was run: as §1
# [6] = compound: CN1C2=C(C3=C1C(=O)N(N=C3)CC4=CC(=CC=C4)N)SC(=C2)S(=O)C
# How it was run: as §1
# [7] = compound: CN1CCC(CNc2ccc3ncc(-c4cccc(OC(F)(F)F)c4)n3n2)CC1
# How it was run: as §1
# UniProt Q9BR61, sequence (Q9BR61 whole entry, looked up): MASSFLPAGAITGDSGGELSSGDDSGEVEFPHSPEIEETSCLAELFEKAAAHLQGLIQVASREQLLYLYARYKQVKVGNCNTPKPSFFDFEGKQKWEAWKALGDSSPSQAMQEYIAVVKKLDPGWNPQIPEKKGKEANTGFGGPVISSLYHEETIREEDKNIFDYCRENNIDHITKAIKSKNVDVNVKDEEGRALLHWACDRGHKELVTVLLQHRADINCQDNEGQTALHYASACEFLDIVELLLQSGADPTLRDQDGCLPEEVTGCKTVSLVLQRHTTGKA
# UniProt P35611, sequence (P35611 whole entry, looked up): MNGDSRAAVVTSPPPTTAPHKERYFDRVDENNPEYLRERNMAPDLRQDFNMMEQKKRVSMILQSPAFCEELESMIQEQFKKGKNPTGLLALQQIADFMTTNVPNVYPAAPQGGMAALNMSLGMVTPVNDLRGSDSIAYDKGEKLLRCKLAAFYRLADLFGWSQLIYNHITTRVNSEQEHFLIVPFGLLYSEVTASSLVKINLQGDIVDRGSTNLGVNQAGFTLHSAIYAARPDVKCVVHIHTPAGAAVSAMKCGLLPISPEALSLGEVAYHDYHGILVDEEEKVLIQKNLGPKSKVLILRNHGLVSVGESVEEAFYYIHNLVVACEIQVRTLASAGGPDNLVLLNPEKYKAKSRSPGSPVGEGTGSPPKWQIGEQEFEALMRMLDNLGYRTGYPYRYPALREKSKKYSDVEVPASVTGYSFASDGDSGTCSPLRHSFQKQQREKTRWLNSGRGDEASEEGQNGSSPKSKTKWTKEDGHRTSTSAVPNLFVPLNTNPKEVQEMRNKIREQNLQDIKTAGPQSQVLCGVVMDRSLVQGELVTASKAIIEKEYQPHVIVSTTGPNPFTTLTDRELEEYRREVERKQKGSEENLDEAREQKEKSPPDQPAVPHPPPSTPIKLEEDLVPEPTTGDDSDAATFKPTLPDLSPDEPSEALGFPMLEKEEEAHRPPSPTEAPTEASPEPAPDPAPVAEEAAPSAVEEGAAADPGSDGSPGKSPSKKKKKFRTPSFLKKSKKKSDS
# UniProt Q53FZ2, sequence (Q53FZ2 whole entry, looked up): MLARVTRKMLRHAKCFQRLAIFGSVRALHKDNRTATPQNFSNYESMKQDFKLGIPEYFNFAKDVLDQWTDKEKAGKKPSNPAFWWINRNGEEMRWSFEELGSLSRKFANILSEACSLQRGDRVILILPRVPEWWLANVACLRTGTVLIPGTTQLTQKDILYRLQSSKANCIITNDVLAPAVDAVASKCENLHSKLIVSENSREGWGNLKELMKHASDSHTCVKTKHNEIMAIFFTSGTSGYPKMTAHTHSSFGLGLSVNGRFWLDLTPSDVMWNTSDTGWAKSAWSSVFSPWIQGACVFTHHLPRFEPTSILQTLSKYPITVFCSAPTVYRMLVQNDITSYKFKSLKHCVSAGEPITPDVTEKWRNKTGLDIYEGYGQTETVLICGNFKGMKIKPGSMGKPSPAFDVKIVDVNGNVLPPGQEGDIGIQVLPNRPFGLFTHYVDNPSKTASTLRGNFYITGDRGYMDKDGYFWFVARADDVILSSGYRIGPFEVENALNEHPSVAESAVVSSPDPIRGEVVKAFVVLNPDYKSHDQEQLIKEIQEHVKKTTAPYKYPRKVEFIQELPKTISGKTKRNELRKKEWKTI
# UniProt P11117, sequence (P11117 whole entry, looked up): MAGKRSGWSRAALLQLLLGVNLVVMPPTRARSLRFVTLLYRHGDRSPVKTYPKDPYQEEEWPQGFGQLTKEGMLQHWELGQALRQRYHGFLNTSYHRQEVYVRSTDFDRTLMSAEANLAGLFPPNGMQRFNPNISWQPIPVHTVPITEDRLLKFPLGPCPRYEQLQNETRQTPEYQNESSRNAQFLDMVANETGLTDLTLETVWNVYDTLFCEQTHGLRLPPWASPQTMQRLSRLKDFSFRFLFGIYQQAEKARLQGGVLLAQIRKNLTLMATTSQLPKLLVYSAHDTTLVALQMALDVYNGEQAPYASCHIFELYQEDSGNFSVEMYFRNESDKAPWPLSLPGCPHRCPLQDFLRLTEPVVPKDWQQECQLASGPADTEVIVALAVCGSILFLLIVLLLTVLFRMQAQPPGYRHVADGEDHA
# UniProt P55263, sequence (P55263 whole entry, looked up): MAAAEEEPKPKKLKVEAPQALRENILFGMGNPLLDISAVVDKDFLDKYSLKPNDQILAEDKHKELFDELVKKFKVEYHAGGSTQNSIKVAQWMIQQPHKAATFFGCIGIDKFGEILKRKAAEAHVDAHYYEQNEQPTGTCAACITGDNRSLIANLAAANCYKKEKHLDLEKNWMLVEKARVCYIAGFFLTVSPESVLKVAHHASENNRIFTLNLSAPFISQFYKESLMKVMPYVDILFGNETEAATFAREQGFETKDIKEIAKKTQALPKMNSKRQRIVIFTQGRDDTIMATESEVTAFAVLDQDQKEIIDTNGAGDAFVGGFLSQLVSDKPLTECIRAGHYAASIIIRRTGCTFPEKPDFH
# UniProt Q9UEY8, sequence (Q9UEY8 whole entry, looked up): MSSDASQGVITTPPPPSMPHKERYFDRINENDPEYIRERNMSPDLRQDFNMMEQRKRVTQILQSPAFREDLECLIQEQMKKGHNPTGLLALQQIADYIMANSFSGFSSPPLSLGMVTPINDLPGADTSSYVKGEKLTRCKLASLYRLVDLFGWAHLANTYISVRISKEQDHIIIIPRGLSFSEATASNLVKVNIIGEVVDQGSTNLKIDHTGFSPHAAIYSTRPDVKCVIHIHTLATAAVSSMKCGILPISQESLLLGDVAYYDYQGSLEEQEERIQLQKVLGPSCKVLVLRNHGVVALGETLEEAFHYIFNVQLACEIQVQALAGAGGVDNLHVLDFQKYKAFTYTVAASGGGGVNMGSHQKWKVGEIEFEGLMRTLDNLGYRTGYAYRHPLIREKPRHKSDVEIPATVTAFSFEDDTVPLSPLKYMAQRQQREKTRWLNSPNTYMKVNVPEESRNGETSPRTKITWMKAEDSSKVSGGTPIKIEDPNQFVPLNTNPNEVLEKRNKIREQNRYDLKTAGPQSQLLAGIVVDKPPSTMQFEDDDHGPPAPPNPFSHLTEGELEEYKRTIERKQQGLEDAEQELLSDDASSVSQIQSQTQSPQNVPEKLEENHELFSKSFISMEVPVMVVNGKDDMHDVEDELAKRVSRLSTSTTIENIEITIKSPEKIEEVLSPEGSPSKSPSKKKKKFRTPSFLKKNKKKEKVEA
# UniProt Q9H8Y5, sequence (Q9H8Y5 whole entry, looked up): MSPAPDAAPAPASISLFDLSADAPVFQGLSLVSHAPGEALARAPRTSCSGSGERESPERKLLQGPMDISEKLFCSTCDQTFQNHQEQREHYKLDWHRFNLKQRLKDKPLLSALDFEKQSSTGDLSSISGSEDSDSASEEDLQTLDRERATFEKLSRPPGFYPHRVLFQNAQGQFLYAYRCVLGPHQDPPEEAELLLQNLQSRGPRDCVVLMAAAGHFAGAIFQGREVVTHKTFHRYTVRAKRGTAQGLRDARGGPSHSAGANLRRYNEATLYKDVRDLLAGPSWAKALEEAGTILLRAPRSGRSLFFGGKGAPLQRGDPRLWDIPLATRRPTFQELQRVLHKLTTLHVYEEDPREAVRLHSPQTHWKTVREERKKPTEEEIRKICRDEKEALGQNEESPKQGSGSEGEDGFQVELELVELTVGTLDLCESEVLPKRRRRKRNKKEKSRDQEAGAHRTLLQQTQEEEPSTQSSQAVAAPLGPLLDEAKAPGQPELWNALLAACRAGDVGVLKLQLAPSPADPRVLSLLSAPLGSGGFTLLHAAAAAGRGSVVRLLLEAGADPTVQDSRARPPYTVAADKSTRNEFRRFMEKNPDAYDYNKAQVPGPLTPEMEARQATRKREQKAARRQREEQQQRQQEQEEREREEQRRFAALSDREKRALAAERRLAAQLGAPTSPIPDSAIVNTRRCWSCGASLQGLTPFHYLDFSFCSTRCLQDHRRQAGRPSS
# UniProt Q13733, sequence (Q13733 whole entry, looked up): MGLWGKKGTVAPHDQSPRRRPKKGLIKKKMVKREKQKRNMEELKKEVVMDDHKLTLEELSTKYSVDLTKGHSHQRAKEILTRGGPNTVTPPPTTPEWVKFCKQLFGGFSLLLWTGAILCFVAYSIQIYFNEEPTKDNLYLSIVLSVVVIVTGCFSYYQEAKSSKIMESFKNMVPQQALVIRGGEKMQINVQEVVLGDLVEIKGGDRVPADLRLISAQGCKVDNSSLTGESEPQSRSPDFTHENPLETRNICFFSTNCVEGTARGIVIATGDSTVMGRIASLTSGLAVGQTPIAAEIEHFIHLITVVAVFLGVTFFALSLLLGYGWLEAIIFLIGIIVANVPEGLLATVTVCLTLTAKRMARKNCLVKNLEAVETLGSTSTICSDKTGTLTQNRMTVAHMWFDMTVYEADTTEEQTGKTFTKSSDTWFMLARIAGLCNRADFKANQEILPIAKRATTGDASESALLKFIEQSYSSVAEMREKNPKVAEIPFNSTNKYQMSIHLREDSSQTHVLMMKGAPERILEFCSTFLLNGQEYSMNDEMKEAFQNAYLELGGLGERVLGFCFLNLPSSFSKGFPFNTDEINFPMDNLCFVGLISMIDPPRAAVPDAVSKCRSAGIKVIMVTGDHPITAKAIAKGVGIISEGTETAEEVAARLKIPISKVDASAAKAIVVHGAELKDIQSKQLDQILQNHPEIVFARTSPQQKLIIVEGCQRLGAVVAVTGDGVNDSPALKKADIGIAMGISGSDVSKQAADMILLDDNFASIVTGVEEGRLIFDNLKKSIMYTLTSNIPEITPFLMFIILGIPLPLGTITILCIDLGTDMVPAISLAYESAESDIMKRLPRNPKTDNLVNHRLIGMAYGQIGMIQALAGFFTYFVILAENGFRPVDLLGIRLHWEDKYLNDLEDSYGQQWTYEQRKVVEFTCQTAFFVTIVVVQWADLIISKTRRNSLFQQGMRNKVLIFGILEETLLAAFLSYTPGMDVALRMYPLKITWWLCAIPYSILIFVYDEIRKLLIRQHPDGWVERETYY
Target,log2 fold change [1],log2 fold change (volasertib),log2 fold change [2],log2 fold change (epoxomicin),log2 fold change [3],log2 fold change [4],log2 fold change [5],log2 fold change (rosiglitazone),log2 fold change [6],log2 fold change [7]
ATG4B isoform 2 (UniProt Q9Y4P1),-0.007,-0.441,0.16,-0.013,0.011,0.039,0.08,0.136,0.1,-0.302
ATP1A4 (UniProt Q13733),0.125,0.07,-0.025,0.081,-0.004,-0.056,-0.05,0.006,-0.057,0.26 (active)
ARL6IP4 (UniProt Q66PJ3),0.008,-0.009,-0.023,0.014,0.015,-0.025,0.001,0.017,-0.065,0.01
ACADVL isoform 3 (UniProt P49748),0.119,0.099,-0.007,0.025,0.008,-0.014,0.004,-0.004,-0.054,-0.045
ADD1 isoform 3 (UniProt P35611),0.077,0.015,-0.015,-0.012,-0.007,0.011,-0.039,-0.004,-0.055,0.053
ADK (UniProt P55263),0.338,0.359,-0.095,-0.011,0.097,-0.026,-0.018,-0.017,-0.085,0.184
ANKZF1 (UniProt Q9H8Y5),-0.063,-0.055,0.036,-0.001,-0.036,0.004,-0.076,-0.002,0.214,0.066
ATP13A2 (UniProt Q9NQ11),-0.141,-0.103,-0.074,0.003,0.012,-0.031,-0.002,0.066,0.058,-0.509 (active)
AKT2 (UniProt P31751),-0.017,-0.253,0.128,0.079,-0.061,-0.175,-0.026,0.082,-0.038,-0.119
ATIC (UniProt P31939),-0.032,0.021,0.029,0.04,-0.011,-0.016,0.023,-0.012,-0.123,0.029
BYSL (UniProt Q13895),-0.009,-0.113,0.072,0.118,-0.077,0.053,0.079,0.045,0.09,0.053
ALG11 (UniProt Q2TAA5),-0.034,-0.17,0.126,0.038,-0.075,0.006,0.018,0.021,-0.109,0.042
ALG5 (UniProt Q9Y673),-0.028,-0.026,0.017,0.043,-0.036,-0.069,0.035,0.078,-0.088,0.017
ACSM3 (UniProt Q53FZ2),0.021,-0.092,0.062,0.146,-0.03,-0.02,0.154,0.046,-0.099,-0.145
ARL1 (UniProt P40616),0.072,-0.113,0.023,0.028,0.014,-0.05,0.025,0.032,-0.157,0.059
ACBD6 (UniProt Q9BR61),-0.032,-0.473 (active),0.103,0.05,0.01,-0.11,0.141,0.363,-0.099,0.046
ALG14 (UniProt Q96F25),0.2,0.11,-0.077,0.382,-0.014,-0.215,0.062,0.016,-0.124,0.443
BOP1 (UniProt Q14137),-0.072,-0.328,0.019,0.002,-0.023,-0.075,0.009,-0.053,0.228,0.141
B4GALNT1 (UniProt Q00973),-0.243,-0.097,-0.115,-0.059,0.078,0.01,0.143,0.025,-0.103,0.173
BCLAF1 (UniProt Q9NYF8),-0.089,-0.08,0.024,-0.027,-0.016,-0.002,0.099,0.018,-0.015,0.024
ADRM1 (UniProt Q16186),0.122,0.197,0.024,-0.083,0.04,-0.013,-0.006,0,0.045,0.062
AGO1 (UniProt Q9UL18),0.215,0.124,-0.1,-0.148,-0.029,0.032,0.098,0.042,0.14,-0.151
BRIX1 (UniProt Q8TDN6),0.166,0.317,0.048,-0.343,-0.041,0.31,-0.143,-0.266,0.36,0.481
ACP2 (UniProt P11117),-0.156,-0.151,-0.068,0.019,0.004,-0.02,-0.029,0.006,0.013,-0.14
ADD3 (UniProt Q9UEY8),0.098,0.056,-0.024,0.014,0.01,0.054,-0.03,-0.006,-0.056,-0.023
AP2B1 isoform 2 (UniProt P63010),0.065,-0.064,-0.001,-0.004,0.05,-0.021,-0.007,-0.018,-0.016,0.045
ACSL4 (UniProt O60488),-0.15,-0.276,-0.051,0.024,-0.098,-0.029,0.092,1.17 (active),0.051,-0.229
ACACB (UniProt O00763),-0.006,-0.468,0.083,-0.1,-0.194,0.086,0.061,0.167,0.308,0.104
ACIN1 (UniProt Q9UKV3),-0.017,-0.056,-0.012,-0.048,-0.057,0.004,-0.034,0.008,-0.021,-0.097
